Test results taken from PubChem BioAssay (NCATS).
Results filed as inconclusive are left out. The source made the active and inactive calls. Calls come from the whole dose curve; as a rule, active = well fitted inhibition curve with a large enough effect; inconclusive = small, poorly fitted or top-dose-only effect; inactive = no such curve, though single readings can be large or run the other way.

Target: Cytochrome P450 2C19 (Homo sapiens) (UniProt P33261)
Assay: qHTS Assay for Inhibitors and Substrates of Cytochrome P450 2C19 (AID 899); note: nearly all actives have a fitted effect of over 60% in size
Outline: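 Reactions contain 5nM enzyme, 10uM Luciferin-H EGE (KM) and 50mM KPO4; compound preincubates 10 min at 37C, NADPH regeneration starts turnover for 60 min. Luminescence after detection reagent gives activity.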
Potency is the fitted concentration of half-maximal effect.

Cytochrome P450 2C19 (Homo sapiens), sequence (P33261 whole entry, looked up): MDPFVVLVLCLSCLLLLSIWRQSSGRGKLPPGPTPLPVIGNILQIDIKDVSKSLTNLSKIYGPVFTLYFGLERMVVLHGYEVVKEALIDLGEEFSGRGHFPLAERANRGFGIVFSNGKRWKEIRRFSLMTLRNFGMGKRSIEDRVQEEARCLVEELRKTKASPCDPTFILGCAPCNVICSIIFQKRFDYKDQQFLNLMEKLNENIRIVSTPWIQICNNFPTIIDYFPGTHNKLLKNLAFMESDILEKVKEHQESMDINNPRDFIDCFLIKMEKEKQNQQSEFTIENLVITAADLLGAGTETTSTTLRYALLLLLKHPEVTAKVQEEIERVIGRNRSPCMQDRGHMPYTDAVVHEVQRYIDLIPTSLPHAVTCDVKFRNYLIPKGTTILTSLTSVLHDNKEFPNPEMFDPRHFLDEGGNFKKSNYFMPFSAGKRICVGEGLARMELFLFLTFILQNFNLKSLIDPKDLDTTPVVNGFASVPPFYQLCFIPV

CS(=O)(=O)Nc1cccc(-c2ccc3ncnc(NC4CC4)c3c2)c1
Potency: inactive

Cc1ccccc1-c1cncnc1NCc1cccs1
Potency: 794 nM (active)

Cc1ccccc1-c1cc(NCc2ccccc2)ncn1
Potency: 3160 nM (active)
